Test results reported in PubChem BioAssay (NCATS).
Results filed as inconclusive are left out. Unmarked numbers belong to inactive results. Activity calls are given as the source filed them. The call rests on the fitted dose curve; in most records, active means well fitted cell-killing curve with a large enough effect; inconclusive means small, poorly fitted or top-dose-only effect; inactive means no such curve, though single readings can be large or run the other way.

Experiment: qHTS of pediatric cancer cell lines to identify multiple opportunities for drug repurposing: Primary screen for Rh41 cells (AID 1347108); further: nearly all actives have a fitted effect of over 70% in size;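 on activity change, negative = cytotoxic: luminescence drop marks cytotoxic hits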
Settings: Rh41 rhabdomyosarcoma viability, CellTiter-Glo luminescence, 48 h; series mostly up to 46 µM; activity change, negative = cytotoxic: at the top concentration
In short: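 Luminescence from CellTiter-Glo served as readout of metabolically active cells after 48 h compound exposure. Titrations: MIPE 11-point, from 0.78 nM; NPC 8-point, from 0.59 nM (final). Concentration-response curves came straight from the primary screen.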
Potency means the concentration at half of the fitted maximal effect.

| SMILES | activity change, negative = cytotoxic | Potency |
| --- | --- | --- |
| COc1cc2ncn(-c3cc(OCc4ccccc4S(C)(=O)=O)c(C#N)s3)c2cc1OC | -19.3% |  |
| CN1c2ccccc2C(=O)N2CCc3c([nH]c4ccccc34)C21 (stereo not given) | 11.3% |  |
| CC=C1C2C=C(C)CC1(N)c1ccc(=O)[nH]c1C2 (stereo not given) | 20.7% |  |
| CCC(=C(CC)c1ccc(O)cc1)c1ccc(O)cc1 | 3.72% |  |
| NCC1CCC(C(=O)O)CC1 (stereo not given) | 24.8% |  |
| O=C1C(c2c(O)[nH]c3ccccc23)=Nc2ccccc21 | 29.6% |  |
| Cc1ccc(NC(=O)c2cccc(N(C)C)c2)cc1NC(=O)c1ccc(O)cc1 |  | 2.96 µM (active) |
| Cc1cc2c(cc1C1(c3ccc(C(=O)O)cn3)CC1)C(C)(C)CCC2(C)C | -0.246% |  |
| C[C@H]1[C@H](O)O[C@@H]2O[C@@]3(C)CC[C@@H]4[C@H](C)CC[C@@H]1[C@@]24OO3 | -29% |  |
| CN[C@@H](C)[C@H]1[C@H](O)C[C@@]2(C)[C@@H]3CC[C@H]4C(C)(C)[C@@H](NC)CC[C@@]45C[C@@]35CC[C@]12C | 9.66% |  |
| COc1cc(C=CC(=O)O)ccc1O | 34.7% |  |
| Cc1cnc(Nc2cccc(CN3CCOCC3)c2)nc1Nc1cccc(S(=O)(=O)NC(C)(C)C)c1 |  | 6.62 µM (active) |
| CCOC(=O)N1CCN([N+]([O-])=NOc2cc(ON=[N+]([O-])N3CCN(C(=O)OCC)CC3)c([N+](=O)[O-])cc2[N+](=O)[O-])CC1 | 21.2% |  |
| Cc1cnc(CNC(=O)c2c(=O)c3ccc(N4CCCN(C)CC4)nc3n3c2sc2ccccc23)cn1 | -17.2% [at 16.1 µM] |  |
| OC(c1cc(C(F)(F)F)nc2c(C(F)(F)F)cccc12)C1CCCCN1 (stereo not given) | 10.1% |  |
